MCF10A rerep = DNA re-replication induction in MCF 10a cells; MCF 10A DNA re-replication, Hoechst nuclear intensity, 48 h; Potency, µM (doses to about 46.1 µM), without a hit: at the top dose activity, positive = re-replication, usual class: activators; actives 2.9% (n = 350,000); also: potency is read from the fitted curve at half-maximal effect; % of control where 0% means no effect; nearly all actives have a fitted effect of over 50% in size
SW480 rereplic = inducers of DNA re-replication in SW480 colon cancer cells. SW480 DNA re-replication, Hoechst DNA content imaging, 48 h. AID 624297. actives 1.8% (n = 340,000). Potency, µM (top dose mostly 46.1 µM), without a hit: top-dose re-replication activation, actives largely listed as activators; also: potency is read from the fitted curve at half-maximal effect; % of control where 0% means no effect; nearly all actives have a fitted effect of over 55% in size
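Per well, 250 cells were exposed to pinned compound for 48 hr. Nuclear DNA was visualised with Hoechst (40 min, 37 C) and total object intensity recorded by fluorescence scanning.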
KCNH2 WT inh = blocks the wildtype human KCNH2 potassium channel. Q12809. U2OS, BacMam KCNH2, thallium flux FluxOr; hits give low values. activity change, % at 1.84 µM. actives 0.37% (n = 340,000). AID 720551;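 active = maximum activity change below -70%; inconclusive = maximum activity change between -70% and -50%; inactive = maximum activity change above -50%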; also: % is scaled to controls: 0 for no effect and ±100 for the full control effect
Target sequence (Q12809 whole entry, looked up): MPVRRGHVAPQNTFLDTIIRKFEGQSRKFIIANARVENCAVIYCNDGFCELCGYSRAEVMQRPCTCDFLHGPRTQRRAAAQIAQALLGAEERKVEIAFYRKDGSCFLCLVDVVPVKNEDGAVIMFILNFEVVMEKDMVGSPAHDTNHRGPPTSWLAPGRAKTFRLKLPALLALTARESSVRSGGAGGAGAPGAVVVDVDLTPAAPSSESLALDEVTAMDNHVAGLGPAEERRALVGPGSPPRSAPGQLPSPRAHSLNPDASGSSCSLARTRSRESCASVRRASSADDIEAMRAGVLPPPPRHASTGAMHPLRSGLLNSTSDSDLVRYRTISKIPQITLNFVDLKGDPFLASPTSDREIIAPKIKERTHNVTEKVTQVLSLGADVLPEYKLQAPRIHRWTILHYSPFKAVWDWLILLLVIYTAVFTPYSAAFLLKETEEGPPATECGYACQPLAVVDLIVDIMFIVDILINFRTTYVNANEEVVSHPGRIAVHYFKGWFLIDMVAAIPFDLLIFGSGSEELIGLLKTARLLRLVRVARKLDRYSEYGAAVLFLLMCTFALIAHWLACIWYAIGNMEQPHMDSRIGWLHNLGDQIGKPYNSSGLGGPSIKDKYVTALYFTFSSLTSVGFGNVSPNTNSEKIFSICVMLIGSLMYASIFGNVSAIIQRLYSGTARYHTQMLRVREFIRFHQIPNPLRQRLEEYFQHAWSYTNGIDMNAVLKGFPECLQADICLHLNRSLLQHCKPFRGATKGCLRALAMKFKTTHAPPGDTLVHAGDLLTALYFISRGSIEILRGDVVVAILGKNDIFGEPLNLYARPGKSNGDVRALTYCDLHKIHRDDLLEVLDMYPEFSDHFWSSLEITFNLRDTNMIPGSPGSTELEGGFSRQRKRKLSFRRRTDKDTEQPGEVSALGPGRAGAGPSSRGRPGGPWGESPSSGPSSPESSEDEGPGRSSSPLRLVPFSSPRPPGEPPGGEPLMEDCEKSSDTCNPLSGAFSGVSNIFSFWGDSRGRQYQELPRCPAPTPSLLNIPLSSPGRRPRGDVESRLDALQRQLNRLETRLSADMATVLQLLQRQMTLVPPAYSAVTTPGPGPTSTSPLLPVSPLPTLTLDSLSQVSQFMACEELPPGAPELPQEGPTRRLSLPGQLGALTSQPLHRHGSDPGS
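U2OS cells transduced with wild-type KCNH2 virus are loaded with FluxOr dye for 45 min, and thallium flux is measured in kinetic reads before and after stimulation buffer. Rate constants are normalized to DMSO controls.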
KB-3-1 cytotox = KB-3-1 parental cell cytotoxicity | actives 1.4% (n = 400,000) | Potency, µM (series often up to 46.1 µM), most hits filed as cytotoxic | KB-3-1 viability, CellTiter-Glo ATP luminescence, 72 h | AID 1347075; also: potency is read from the fitted curve at half-maximal effect; % is scaled to controls: 0 for no effect and ±100 for the full control effect; nearly all actives have a fitted effect of over 60% in size
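Parental KB-3-1 adenocarcinoma cells in phenol-red-free DMEM with 10% FBS were pin-treated with compounds at several concentrations, incubated 72 h at 37 °C, and viability read by CellTiter-Glo luminescence; concentration-effect curves were fitted after normalization.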
KCNH2 3.1 block = inhibitors of human KCNH2 3.1 potassium channel isoform. U2OS KCNH2 3.1, thallium flux FluxOr; hits give low values. activity change, % (tested at about 1.8 µM). actives 0.95% (n = 340,000). AID 720553;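 active = maximum activity change below -70%; inconclusive = maximum activity change from -70% to -50%; inactive = maximum activity change above -50%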;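 also: thallium influx rate constant from kinetic fluorescence after stimulation buffer; % is scaled to controls: 0 for no effect and ±100 for the full control effect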
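Thallium flux via FluxOr fluorescence (Red40 quencher, 45 min loading) in U2OS cells virally expressing the KCNH2 3.1 isoform (1.77 x 10^8 /mL virus, overnight at 37 C). Rate constants from 2-min kinetic reads post-stimulation, normalised to positive and negative controls.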
KB-V1 cytotox = KB-V1 MDR subline cytotoxicity; Potency, µM (series often up to 46.1 µM), hits mostly cytotoxic; actives 3.4% (n = 400,000); KB-V1 MDR cells viability, CellTiter-Glo, 72 h; also: potency is read from the fitted curve at half-maximal effect; % is scaled to controls: 0 for no effect and ±100 for the full control effect; nearly all actives have a fitted effect of over 60% in size
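qHTS viability screen in drug-selected KB-V1 MDR cells: 72 h compound treatment at 37 degrees C, ATP luminescence end point.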
* = called active by the depositor; i = inactive; ? = inconclusive; nt = not tested or not shown; ! = not confirmed by another sample; [ ] = another dose, or the depositor's remark. Most compounds without a hit are left out; they make up all but 7.6% or so of the library. Unless noted, calls follow the shape of the dose curve; as a rule, active = well fitted curve in the direction sought with a large enough effect; inconclusive = small, poorly fitted or top-dose-only effect, or another doubt; inactive = no such curve, though single readings can be large; an effect the other way counts as inactive or inconclusive.

SMILES	MCF10A rerep	SW480 rereplic	KCNH2 WT inh	KB-3-1 cytotox	KCNH2 3.1 block	KB-V1 cytotox
Nc1ncnc2c1ncn2[C@@H]1O[C@H](CNC(=O)[C@@H](N)Cc2ccc(C(F)(F)F)cc2)[C@@H](O)[C@H]1O	-3.5%	29.0%	-7.0	i	0.9	i
CCOC(=O)c1cnc(SCc2nc(N)nc(Nc3ccc(C)cc3)n2)nc1N	10.3µM*	?	4.6	?	-23.0	?
Cc1cc(Br)ccc1OCCCCN1CCC(C)CC1	7.31µM*	?	44.3	i	?	?
O=C(COC(=O)c1cccc(S(=O)(=O)N2CCCC2)c1)Nc1ccc(Cl)cc1	nt	nt	7.0	i	6.7	i
CC1=CC(c2ccc(Cl)cc2)n2nc(NC(=O)CCC(=O)O)nc2N1 (stereo not given)	-0.2%	1.3%	5.2	i	4.0	?
COc1cccc(C2C(C#N)=C(N)OC(C(C)(C)C)=C2C#N)c1 (stereo not given)	9.2%	-1.3%	-3.6	i	-189.2*	i
CSc1nc(C)c2c(n1)N(c1ccc(F)cc1)CC2	12.9%	-6.1%	-1.1	i	nt	i
CCCCCCn1cc(C(=O)O)c(=O)c2cc(F)c(N3CCN(C(=O)OCC)CC3)cc21	-0.2%	-3.7%	-3.1	i	5.4	2.06µM*
COc1ccc(C2=NN(C(=O)c3ccco3)C(c3cc4ccccc4nc3Cl)C2)cc1 (stereo not given)	-1.6%	-1.6%	0.7	i	10.1	i
Cc1ccc(NC(=S)NNC(=O)c2nnn(-c3ccccc3)c2C)cc1	-75.2%	71.2%	-2.8	i	-16.1	20.6µM*
CC(C)N(C(=O)NC(=O)Nc1ccc(S(=O)(=O)N2CCCC2)cc1)S(C)(=O)=O	0.651µM*	2.4%	9.3	i	6.4	i
CC1CCN(S(=O)(=O)c2cc3c4c(c2)CCN4C(=O)CC3)CC1	4.1%	0.4%	0.9	i	14.4	i
CCN(CC)C(=O)Oc1cc(=O)n2c3c(cccc13)CCC2	0.8%	-5.3%	0.8	i	-3.5	16.4µM*
COc1ccc(C2C(C#N)=C(N)OC(C(C)(C)C)=C2C#N)cc1OC (stereo not given)	-8.5%	0.5%	13.5	i	4.3	i
Nc1[nH]c(=O)[nH]c(=O)c1N=Cc1ccccc1	4.4%	18.2%	31.3	i	-4.6	?
O=S(=O)(c1ccc(NC(=S)Nc2ccc(OC(F)F)cc2)cc1)N1CCOCC1	0.5%	-5.5%	26.5	i	-10.2	23.1µM*
CCC(=O)N1CCN(c2ccc(NC(=O)c3ccc(Br)o3)cc2)CC1	2.6%	20.6µM*	nt	i	-3.5	i
NC(=O)c1ccccc1NC(=O)c1ccc(-c2ccc(Br)cc2)o1	nt	nt	nt	i	nt	i
N#Cc1c(-c2ccc(F)cc2)c(-c2ccc(F)cc2)nn(CCO)c1=O	5.8µM*	3.26µM*	12.7	3.66µM*	-1.9	8.2µM*
O=C(OCC1OC(n2cnc3c(N(C(=O)c4ccccc4)C(=O)c4ccccc4)ncnc32)C(O)C1F)c1ccccc1 (stereo not given)	23.8%	?	-3.9	i	-85.6*	i
CCCCC(=O)Nc1ccc(C(=O)N(CC)c2ccccc2C)cc1	20.1%[9.22 µM]	?	0.7	i	10.6	14.6µM*
Clc1ccc(-c2nnc3sc(-c4ccc(Br)o4)nn23)c(Cl)c1	9.2µM*	3.2%	9.5	i	0.1	?
CN1CCN(C2=Cc3ccccc3Sc3cc(F)ccc32)CC1	-2.2%	-5.8%	9.7	?	-6.7	?
CCN1C(=O)/C(=C/c2nc3ccccc3c(=O)n2-c2ccccc2)c2ccccc21	?	?	?	23.1µM*	-4.6	i
O=C(Nc1ccc(N2CCN(C(=O)c3ccccc3)CC2)cc1)c1cccnc1	5.4%	1.9%	2.6	i	-10.3	?
SMILES	MCF10A rerep	SW480 rereplic	KCNH2 WT inh	KB-3-1 cytotox	KCNH2 3.1 block	KB-V1 cytotox
O=C(Nc1ccn(-c2ccccc2)n1)c1ccc(S(=O)(=O)N2CCCCCC2)cc1	8.8%	-9.0%	-29.4	i	-83.8*	?
CCc1nc2c(OCc3ccc(F)cc3)cccn2c1N(C)C(=O)COc1ccccc1	nt	nt	nt	23.1µM*	nt	6.51µM*
Nc1c(-c2cccc(Cl)c2)cnn1-c1cccc(C(F)(F)F)c1	10.8%	3.3%	-0.8	?	6.9	20.6µM*
N#Cc1ccccc1NC(=O)COC(=O)c1ccc2c(c1)OCO2	-6.9%	-4.2%	-6.6	i	-4.2	i
C=CCn1c(SCC(=O)Nc2ncc(Cc3cc(Cl)ccc3Cl)s2)nnc1-c1ccncc1	-2.0%	4.1%	2.9	i	-10.0	i
O=C(CC1Nc2ccccc2NC1=O)Nc1cc(Cl)cc(Cl)c1 (stereo not given)	?	1.84µM*	-10.2	i	-2.6	i
Cc1ccc(CSCC(=O)Nc2cc(S(=O)(=O)N3CCOCC3)ccc2OCC(F)(F)F)cc1	2.4%	5.8%	4.5	?	-12.7	14.6µM*
Cc1ccc(SCC(=O)Nc2ccc(-c3nc4ccccc4[nH]3)cc2)cc1	13µM*	8.2%	5.4	i	-34.8	i
CCOC(=O)N1CCN(Cc2ccccc2Cl)CC1	-2.2%	-6.3%	42.0	i	4.2	i
O=C(Cn1ncn2c(cc3cc(F)ccc32)c1=O)NC1CCCCC1	nt	nt	nt	i	nt	i
NC(N)=N/N=C/c1ccccc1	0.1%	-0.2%	16.8	i	11.8	i
CCC(=O)N1CCN(c2ccc(Cl)cc2NC(=O)c2cccc([N+](=O)[O-])c2)CC1	?	-7.7%	2.7	i	-18.8	i
CCOC(=O)c1ccc(Nc2nc(N3CCOCC3)nc(N3CCOCC3)n2)cc1	?	?	-4.5	i	7.1	i
COC(=O)/C(=C\Nc1ccc(Cl)cc1Cl)NC(=O)c1ccccc1	17.7%	3.5%	4.1	i	-5.5	i
